Source: PubChem BioAssay (EPA / NIEHS)
Results filed as inconclusive are left out. Where a structure was tested more than once in an assay, its records may differ in their call. Active and inactive are the calls of the source. Rule for the calls, unless noted: active = hit-call score of the fitted dose curve at least 0.9, where 1 is the maximum; inactive = score below 0.9.

How the values were obtained:
[1] = BSK_IMphg_SRB: Viability Assessment in the BioMAP Diversity Plus: IMphg Assay (AID 2284292); conditions: primary human endothelial cells with macrophages;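 note: measured one day after compound addition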
Procedure, shortened: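 Human venular endothelial cells with macrophages, 24 h after chemical dosing; total protein by 0.1% SRB staining after 10% TCA fixation, read at 560 nm. Positive-direction fitting versus DMSO baseline.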

[2] = read-out: Macrophage colony-stimulating factor (MCSF), CSF1 (gene 1435); assay: BSK_IMphg_MCSF: BioMAP Diversity Plus: IMphg Assay for Macrophage colony-stimulating factor (MCSF) Biomarker Activity (AID 2284293); conditions: primary human endothelial cells with macrophages
Procedure, shortened: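 Co-culture of human venular endothelial cells and macrophages, 24 hours of chemical exposure. M-CSF quantified by ELISA, with parallel SRB total-protein staining for cytotoxicity; activity fitted relative to DMSO.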

[3] = read-out: Interleukin-10 (IL10), IL10 (gene 3586); assay: BSK_IMphg_IL10: BioMAP Diversity Plus: IMphg Assay for Interleukin-10 (IL10) Biomarker Activity (AID 2284294); conditions: primary human endothelial cells with macrophages
Procedure, shortened: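 Human venular endothelial cells cocultured with macrophages, dosed 24 h; IL-10 measured by ELISA, activity relative to DMSO. Cytotoxicity assessed in parallel cultures by sulforhodamine B total-protein staining.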

[4] = BSK_IMphg_SRB.Mphg: Macrophage Viability Assessment in the BioMAP Diversity Plus: IMphg Assay (AID 2284295); conditions: primary human endothelial cells with macrophages
Procedure, shortened: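 Venular endothelial cells co-cultured with macrophages, read 24 h after dosing. Total protein measured by 0.1% SRB staining after 10% TCA fixation, absorbance at 560 nm. Fitted in positive direction against DMSO baseline.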

[5] = read-out: Thrombomodulin, THBD (gene 7056); assay: BSK_LPS_Thrombomodulin: BioMAP Diversity Plus: LPS Assay for Thrombomodulin Biomarker Activity (AID 2284296); conditions: outcome: primary human HUVEC with PBMC unless noted
Procedure, shortened: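 Human umbilical vein endothelial cells co-cultured with PBMC and stimulated with LPS; cell-surface thrombomodulin measured by ELISA 24 hours after compound. Gain or loss versus DMSO; cytotoxicity checked by SRB staining in parallel cultures.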

CD69, CD69 (gene 969) = assay: BSK_LPS_CD69: BioMAP Diversity Plus: LPS Assay for CD69 Biomarker Activity (AID 2284303); conditions: primary human HUVEC with PBMC
Procedure, shortened: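 Human umbilical vein endothelial cells co-cultured with PBMC under LPS stimulation, chemical exposure 24 h; cell-surface CD69 measured by ELISA and fitted in the positive direction versus DMSO.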

[6] = VALA_TUBHUV_Agonist_CellCount: Viability Assessment in the VALA Sciences human Umbilical Vein Endothelial Tubule Formation (TUBHUV) Agonism Assay (AID 2284309; active = hit-call score of the fitted dose curve at least 0.9, where 1 is the maximum)
Procedure, shortened: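 HUVEC co-cultured 1:3 with HDF for 3 days in 10 ng/ml VEGF, then compounds added in VEGF medium for a further 3 days (72 h). Nuclear-stain/CD31 imaging cell count. Positive-direction fit versus 0.1% DMSO vehicle.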

[7] = VALA_TUBIPS_Agonist_TubuleLength: VALA Sciences human iPS-derived Endothelial Tubule Formation (TUBIPS) Agonism Assay (AID 2284311; active = hit-call score of the fitted dose curve at least 0.9, where 1 is the maximum)
Procedure, shortened: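 Human iPS-derived endothelial cells were exposed to compound for 72 h. Tubule formation was imaged by high-content fluorescence and scored as gain of signal relative to DMSO vehicle (agonist mode).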

[8] = IUF_NPC2c_oligodendrocyte_migration_120hr: Leibniz Research Institute for Environmental Medicine (IUF) 120-hour Neural Progenitor Cell Migration Assay for Oligodendrocyte Migration (NPC2c) (AID 2284297);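 note: O4-positive oligodendrocyte migration distance divided by radial glia migration distance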
Procedure, shortened: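 Exposure runs 5 days from differentiation onset at 37C, seven concentrations plus solvent control, DMSO at most 0.1%, applied to primary hNPC spheres on laminin. After fixation, O4 immunostaining gives oligodendrocyte distance from the sphere core, relative to radial glia migration.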

[9] = IUF_NPC2a_radial_glia_migration_120hr: Leibniz Research Institute for Environmental Medicine (IUF) 120-hour Neural Progenitor Cell Migration Assay for Radial Glia Migration (NPC2a) (AID 2284298)
Procedure, shortened: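 Migration distance in um, sphere core edge to migration-area edge, derived by nuclei-density algorithm from Hoechst images after 120 h compound exposure. Primary hNPC spheres differentiated on poly-D-lysine/laminin in N2 medium, 37C; medium half-replaced day 3.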

[10] = IUF_NPC2a_radial_glia_migration_72hr: Leibniz Research Institute for Environmental Medicine (IUF) 72-hour Neural Progenitor Cell Migration Assay for Radial Glia Migration (NPC2a) (AID 2284299)
Procedure, shortened: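 Human fetal neural progenitor spheres (0.3 mm) plated on poly-D-lysine/laminin in N2 differentiation medium and exposed from day 0 at 7 concentrations; radial glia migration distance from sphere edge measured at 72 h on brightfield images, mean of four directions, vs DMSO.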

[11] = IUF_NPC2b_neuronal_migration_120hr: Leibniz Research Institute for Environmental Medicine (IUF) 120-hour Neural Progenitor Cell Migration Assay for Neuron Migration (NPC2b) (AID 2284300)
Procedure, shortened: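 TUBB3-positive neurons are imaged after 120 h of differentiation, and their mean distance from the sphere edge is normalised to radial glia migration. Single 0.3 mm fetal hNPC spheres on poly-D-lysine/laminin received 7 compound concentrations, ≤0.1% DMSO, refreshed at day 3.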

[12] = IUF_NPC3_neuronal_differentiation_120hr: Leibniz Research Institute for Environmental Medicine (IUF) 120-hour Neuronal Differentiation Assay (NPC3) (AID 2284301)
Procedure, shortened: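 Single 0.3 mm neurospheres from human fetal cortex were plated in differentiation medium containing test compound. Medium was half-replaced on day 3. After 120 h cells were fixed, immunostained and imaged, and neuronal fraction was scored against DMSO control.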

[13] = IUF_NPC4_neurite_length_120hr: Leibniz Research Institute for Environmental Medicine (IUF) 120-hour Neuronal Morphology Assay for Neurite Length (NPC4) (AID 2284302)
Procedure, shortened: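 Read-out is mean neurite length in µm of TUBB3-positive neurons, skeletonized from high-content fluorescence images after 120 h. Single 0.3 mm primary human neural progenitor spheres differentiated on poly-D-lysine/laminin under continuous compound exposure; DMSO was baseline.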

[14] = IUF_NPC4_neurite_area_120hr: Leibniz Research Institute for Environmental Medicine (IUF) 120-hour Neuronal Morphology Assay for Neurite Area (NPC4) (AID 2284305; active = hit-call score of the fitted dose curve at least 0.9, where 1 is the maximum)
Procedure, shortened: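 Neurite area is read out as the mean pixel area, excluding nuclei, of skeletonized TUBB3-positive neurons imaged after 120 h. Primary human neural progenitor spheres differentiated on poly-D-lysine/laminin with compound present from day 0. Activity was referenced to DMSO controls.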

[15] = IUF_NPC2-5_cytotoxicity_72hr: Cytotoxicity Assessment at 72 hours in the Leibniz Research Institute for Environmental Medicine (IUF) Neural Progenitor Cell Migration and Differentiation Assay for Cytotoxicity (NPC2-5) (AID 2284306; active = hit-call score of the fitted dose curve at least 0.9, where 1 is the maximum;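 note: LDH release into supernatant measured by resorufin fluorescence marking membrane damage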)
Procedure, shortened: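 Membrane integrity loss was scored from fluorescence (RFU) of resorufin generated by LDH in culture supernatant, 72 h after dosing. Differentiating human progenitor spheres received seven serial compound concentrations alongside a solvent control.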

[16] = IUF_NPC2-5_cytotoxicity_120hr: Cytotoxicity Assessment at 120 hours in the Leibniz Research Institute for Environmental Medicine (IUF) Neural Progenitor Cell Migration and Differentiation Assay (NPC2-5) (AID 2284307; active = hit-call score of the fitted dose curve at least 0.9, where 1 is the maximum;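 for AC50: LDH released into supernatant as membrane damage marker via resorufin fluorescence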)
Procedure, shortened: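 Membrane-integrity loss measured as LDH activity in medium supernatant via resazurin-to-resorufin fluorescence after 120 h exposure. hNPC spheres from GW 16-19 fetal cortex differentiated on poly-D-lysine/laminin, 37C, medium half-refreshed day 3; seven concentrations, DMSO max 0.1%.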

[17] = IUF_NPC2-5_cell_number_120hr: Cell Number Assessment at 120 hours in the Leibniz Research Institute for Environmental Medicine (IUF) Neural Progenitor Cell Migration and Differentiation Assay (NPC2-5) (AID 2284308);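 note: count of Hoechst-stained nuclei in migration zone around plated human neural progenitor spheres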
Procedure, shortened: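 Counting of all Hoechst-stained nuclei in the migration area at 120 h, versus DMSO control. Primary hNPC spheres differentiated on poly-D-lysine/laminin in N2 medium at 37C, dosed from day 0 (7 concentrations, DMSO ≤0.1%), half-refed day 3.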

[18] = IUF_NPC2-5_viability_120hr: Viability Assessment at 120 hours in the Leibniz Research Institute for Environmental Medicine (IUF) Neural Progenitor Cell Migration and Differentiation Assay (NPC2-5) (AID 2284312)
Procedure, shortened: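 Alamar blue resorufin fluorescence read after 5 days of differentiation, with compound present from day 0 and replenished at day 3. Primary hNPC spheres on laminin-coated plates, 37C; seven concentrations plus solvent control, fitted against DMSO.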

[19] = IUF_NPC5_oligodendrocyte_differentiation_120hr: Leibniz Research Institute for Environmental Medicine (IUF) 120-hour Oligodendrocyte Differentiation Assay (NPC5) (AID 2284304; active = hit-call score of the fitted dose curve at least 0.9, where 1 is the maximum;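 note: primary human fetal neural progenitor spheres plated to migrate and differentiate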)
Procedure, shortened: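 Oligodendrocyte differentiation scored as O4-positive cells, found by CNN image analysis, as percent of Hoechst-stained nuclei in the migration area. Scoring followed 5 days of exposure of plated hNPC neurospheres differentiating in DMEM/F12 N2 medium at 37C, with compound refreshed at day 3.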

Measured: AC50

O=C(O)C(F)(F)C(F)(F)C(F)(F)C(F)(F)C(F)(F)C(F)(F)F
inactive: [1] | [2] | [3] | [4] | [5] | CD69, CD69 (gene 969)

O=C(O)C(F)(F)C(F)(F)C(F)(F)C(F)(F)C(F)(F)C(F)(F)C(F)(F)C(F)(F)C(F)(F)C(F)(F)F
active: CD69, CD69 (gene 969) 3330 nM
inactive: [1] | [2] | [3] | [4] | [5] | CD69, CD69 (gene 969)

CC(C)(C)c1cc(O)ccc1O
inactive: [7]
active: [6] 11000 nM

COP(=O)(OC)O/C(=C\Cl)c1cc(Cl)c(Cl)cc1Cl
inactive: [15]
active: [8] 603 nM | [9] 638 nM | [10] 1030 nM | [11] 785 nM | [12] 988 nM | [13] 466 nM | [14] 675 nM | [16] 5390 nM | [17] 356 nM | [18] 1060 nM

CCOP(=S)(OCC)Oc1nc(Cl)c(Cl)cc1Cl
inactive: [8] | [9] | [10] | [11] | [12] | [13] | [19] | [14] | [15] | [16] | [17] | [18]

COC(=O)Cc1ccccc1
active: [5] 2180 nM
inactive: [5] inactive [setting not given] | CD69, CD69 (gene 969)

O=C(O)CCC(F)(C(F)(F)F)C(F)(F)F
inactive: [1] | [2] | [3] | [4] | [5] | CD69, CD69 (gene 969)

CC(=O)OC(c1ccccc1)C(Cl)(Cl)Cl (centres undefined)
inactive: [5] | CD69, CD69 (gene 969)
